From PubChem
In the library only some 12% were active in any assay of this set; here they are far more common.
Pf growth 96h: P. falciparum growth inhibition at 96 hour, primary screen for plastid delayed-death inhibitors; P. falciparum luciferase reporter growth, 96 h; Potency, µM (series often up to 28.7 µM), actives largely listed as inhibitors; hit rate 6.9% among 320,000; AID 504834
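Two parasite generations (96 h, 37 C, 5% CO2) of compound exposure in infected erythrocytes (0.05% parasitemia, 2% hematocrit). Luciferase-reporter P. falciparum; decreased luminescence indicates inhibited growth, aimed at apicoplast-acting delayed death.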
SARS PLP yeast: inhibitors of SARS-CoV papain-like protease in yeast; S. cerevisiae expressing SARS-CoV PLpro, growth rescue; Potency, µM (doses to about 32.9 µM), hits mostly activators; hit rate 0.19% among 330,000; calls by dose curve; also: nearly all actives have a fitted effect of over 55% in size
Pf growth 48h: P. falciparum growth inhibition at 48 hours (one generation); P. falciparum luciferase growth in erythrocytes, 48 h; Potency, µM (highest dose often 28.7 µM), usual class: inhibitors; hit rate 5.9% among 310,000
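Erythrocytes infected with P. falciparum carrying an integrated firefly luciferase reporter (2% hematocrit, 0.1% parasitemia final) were exposed to compounds in RPMI 1640 with 0.5% Albumax at 37 C, 5% CO2. Growth inhibition was scored as reduced luminescence.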
Sm TGR inh: blocks Schistosoma mansoni thioredoxin glutathione reductase; hit rate 3% among 360,000; purified TGR, DTNB reduction, TNB absorbance 405 nm; Potency, µM (highest dose often 114 µM), actives largely listed as inhibitors; also: nearly all actives have a fitted effect of over 60% in size
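Kinetic colorimetric format: TGR-catalysed, NADPH-driven DTNB reduction monitored via TNB absorbance. Enzyme dispensed at 20 nM; compound exposure 15 min at room temperature before reaction start.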
Large screens that a line does not name were inactive. Unless noted, calls follow the shape of the dose curve; as a rule, active = well fitted curve in the direction sought with a large enough effect; inconclusive = small, poorly fitted or top-dose-only effect, or another doubt; inactive = no such curve, though single readings can be large; an effect the other way counts as inactive or inconclusive.

COC(=O)COC(=O)c1ccc(Oc2nc(OC)nc(N(C)C)n2)cc1	Sm TGR inh 2.24µM (no result: Pf growth 48h)
COC(=O)c1cc(C(=O)OCC(=O)NC2CCCC2)cc([N+](=O)[O-])c1	none (no result: Pf growth 48h)
COc1ccc(NC(=S)N(Cc2ccc(N(C)C)cc2)Cc2ccco2)cc1	Pf growth 96h 0.66µM
O=C(CN1CCC(C(=O)c2ccc(F)cc2)CC1)NCc1ccccc1F	Pf growth 96h 6.57µM
Cc1csc(=Nc2cccnc2)n1CC1CCCCC1	Pf growth 96h inconclusive, Pf growth 48h inconclusive, Sm TGR inh inconclusive
Cc1cc([N+](=O)[O-])ccc1NC(=O)CN1CCN(Cc2ccccc2)CC1	Pf growth 96h inconclusive
N=c1c2c(ncn1CCCO)Oc1c(ccc3ccccc13)C2c1ccccc1 (centres undefined)	Pf growth 96h inconclusive, Pf growth 48h inconclusive
Cc1ccc(S(=O)(=O)C(CNC(=O)COc2ccccc2)c2cccs2)cc1 (centres undefined)	none (no result: Pf growth 96h, SARS PLP yeast, Pf growth 48h)
CCCCS(=O)Cc1ccccc1 (centres undefined)	none
CCS(=O)(=O)N1CC(=O)N(c2ccc(Cl)cc2C)C(C)(C(=O)NC2CCCCC2)C1 (centres undefined)	none (no result: Pf growth 96h, SARS PLP yeast, Pf growth 48h)
CCc1cc(C(=O)NNC(=O)CCN2CCN(c3ccccc3)CC2)sc1C	none
COc1ccc(C(=O)N2c3nc(-c4ccco4)nn3C3(CCCCC3)[C@@H]3CCCC[C@@H]32)cc1OC	Sm TGR inh 11µM (no result: Pf growth 96h, SARS PLP yeast, Pf growth 48h)
CC1=C(C)C(=O)N(c2ccccn2)C1=O	none
O=C(O)c1cccc(NC(=O)c2ccc3c(c2)C(=O)N(c2cccc([N+](=O)[O-])c2)C3=O)c1	Pf growth 96h 5.9µM
CCN(CC)c1ccc(-n2nc3cc(C)c(NC(=O)c4ccccc4F)cc3n2)cc1	none (no result: Pf growth 96h, SARS PLP yeast, Pf growth 48h)
CN(Cc1cnccn1)Cc1ccccc1OCC(O)CN1CCc2ccccc2C1 (centres undefined)	Pf growth 48h 12µM
CCOC(=O)N1CCN(CC(=O)Nc2ccccc2C(=O)Nc2ccccc2)CC1	none
O=C(CCc1nnc(CCc2ccccc2)o1)N1CCCC1c1nccs1 (centres undefined)	Pf growth 96h 13.1µM
COc1ccc(C(=O)COC(=O)c2ccccc2C(=O)N(C)c2ccccc2)c(OC)c1	Pf growth 48h inconclusive
COC(=O)c1ccccc1NC(=O)CSc1nc2nc(C)cc(C)n2n1	none (no result: Pf growth 96h, SARS PLP yeast, Pf growth 48h)
Cc1cccn2c(=O)c3cc(C(=O)NCCN4CCOCC4)c(=N)n(Cc4ccc(F)cc4)c3nc12	Pf growth 96h 3.7µM, Pf growth 48h inconclusive
COc1cc(C2C3=C(CC(C)(C)CC3=O)Nc3c2c(=O)[nH]c(=O)n3Cc2ccccc2)ccc1O (centres undefined)	Sm TGR inh 50.1µM
COc1ccc(C)cc1NC(=O)c1cnc2ccc(C)cn2c1=O	none (no result: Pf growth 96h, SARS PLP yeast, Pf growth 48h)
COc1ccc(C2c3ccc4ccccc4c3Oc3ncn(CCCO)c(=N)c32)cc1 (centres undefined)	Pf growth 96h inconclusive, Pf growth 48h 5.2µM
O=C(COc1ccc(S(=O)(=O)N2CCCCC2)cc1)Nc1ccccc1F	Pf growth 48h 12µM
Cc1cc(C)cc(NC(=O)COC(=O)CC2CCCC2)c1	none
NS(=O)(=O)c1cccc(NC(=O)COC(=O)/C=C/c2nc3ccccc3s2)c1	none (no result: Pf growth 96h, Pf growth 48h, Sm TGR inh)
COc1ccc2[nH]c3c(c2c1)CCN1C(=O)N([C@@H](C)C(=O)NCCc2ccc(F)cc2)C(=O)[C@]31C	Pf growth 96h 8.3µM
CCOC(=O)C1=C(Cc2ccc(Cl)cc2)C(=O)c2ccccc2C1=O	Pf growth 48h inconclusive, Sm TGR inh 3.55µM (no result: Pf growth 96h)
CC(=O)Nc1ccc(NC(=O)CCC(=O)OCC(=O)c2ccc(F)cc2)cc1	none
Cc1ccc(N2C(=O)C3ON(c4ccccc4)C(c4ccncc4)C3C2=O)c(C)c1 (centres undefined)	Pf growth 96h inconclusive, Sm TGR inh 50µM
CCOc1ccc2nc(NC3=NC(C)(C)C=C(C)N3)nc(C)c2c1	Pf growth 96h inconclusive (no result: Pf growth 48h)
Cc1ccc(S(=O)(=O)N2CCN(C(=O)c3ccccc3Cc3ccccc3)CC2)c(C)c1	Pf growth 96h 9.3µM, Pf growth 48h inconclusive
CC(=O)N(/N=C/c1cccc(C)c1)c1nc(-c2ccc(Br)cc2)cs1	Pf growth 96h 11.7µM, Pf growth 48h inconclusive
COc1ccccc1NC(=O)c1ncn(-c2ccccc2)n1	none (no result: Pf growth 96h, SARS PLP yeast, Pf growth 48h)
CCSc1nnc(-c2ccc(Cl)cc2)c2ccccc12	Pf growth 96h 0.093µM, Pf growth 48h inconclusive
COc1ccc(CNC(=O)c2cc3cccc4c3n2CC(C)S4)cc1OC (centres undefined)	none (no result: Pf growth 96h, SARS PLP yeast, Pf growth 48h)
C/C(=N\NC(=O)c1ccc(F)cc1)c1ccccn1	Pf growth 48h inconclusive
Cc1ccccc1NC(=S)N1CCN(Cc2ccccc2)CC1	Pf growth 96h 1.17µM
COc1ccc(CCNC(=O)C23CN(Cc4ccccc4)CC2C(c2ccc([N+](=O)[O-])cc2)=NO3)cc1 (centres undefined)	Pf growth 96h inconclusive, Pf growth 48h 5.22µM
CC1CN(S(=O)(=O)c2cc(C(=O)NCCC3=CCCCC3)ccc2Cl)CC(C)O1 (centres undefined)	Pf growth 96h inconclusive, Pf growth 48h 10µM
COc1ccc(-c2nc(-c3ccccc3)nc(N3CCN(C)CC3)c2C#N)cc1	Pf growth 96h 13.1µM, Pf growth 48h inconclusive
N#CCCCN1C(=O)C(=C(C#N)C#N)c2ccccc21	Sm TGR inh 2.5µM
C/C=C/C=C/C(=O)N1CC2(CC(c3cccc(NC(=O)/C=C/C)c3)=NO2)C[C@@H]1C(N)=O (some centres undefined)	Sm TGR inh inconclusive
CCCSC1=C(C#N)C(c2cc(OC)ccc2OC)CC(=O)N1 (centres undefined)	none
COc1cc2c(cc1OC)CN(C(=O)Cc1ccccc1)CC2	none
c1ccc2c(c1)ncn2CCCCOc1ccc2c(c1)CCC2	Pf growth 96h 5.9µM (no result: Pf growth 48h)
CC(=O)Nc1cccc(C(=O)/C=C/c2ccc(/C=C/C(=O)c3cccc(NC(C)=O)c3)cc2)c1	Pf growth 96h 9.3µM, Pf growth 48h 2.9µM
O=C(CCN1C(=O)/C(=C/c2ccco2)SC1=S)Nc1ccc(O)cc1C(=O)O	Sm TGR inh inconclusive
CN(CC(=O)NCC(c1ccco1)N1CCCCC1)S(=O)(=O)c1ccc(Cl)cc1 (centres undefined)	Pf growth 96h inconclusive, Pf growth 48h 8.3µM, Sm TGR inh inconclusive
O=C(NC1CCCCC1)N(Cc1ccc(F)cc1)Cc1nc2ccccc2c(=O)[nH]1	Pf growth 48h 10µM
Cc1ccc2c(CN3CCCCC3C)cc(=O)oc2c1 (centres undefined)	none
CCOc1cc(C(=O)Nc2ccc(C(=O)NCCN(CC)CC)cc2)ccc1OCC(=O)N1CCOCC1	Pf growth 48h inconclusive, Sm TGR inh 35µM
COc1ccc(N(C(=O)c2ccco2)S(=O)(=O)c2cccs2)cc1	Pf growth 96h inconclusive, Pf growth 48h inconclusive, Sm TGR inh inconclusive
COc1ccc(N2CSC3=C(C#N)C(c4cc(OC)c(OC)cc4OC)CC(=O)N3C2)c(OC)c1 (centres undefined)	Sm TGR inh 6.3µM (no result: Pf growth 48h)
